Laboratory results published in PubChem BioAssay.
The source made the active and inactive calls. Unless noted, no rule for the calls is given here.

Assays:
[1] = resazurin metabolic signal in HepG2 cells – cell-based, resazurin fluorescence, 24 h, PK04 Diversity Set, profiling panel (AID 1172); details: HepG2 viability, higher = more signal; also: test concentration not given here
[2] = budding yeast growth changes without added modifier – OD600, strain BY4716, 24 h, basal condition, primary screen (AID 1173); details: S. cerevisiae BY4716 growth, OD600, 24 h; higher = more signal, called active from +8 up or from −8 down
[3] = viability profiling in MM1S myeloma cells – cell-based, resazurin fluorescence, basal, 24 h, PK04 Diversity Set, profiling panel (AID 1174); details: higher = more signal, called active from +8 up or from −8 down;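 also: MM1S multiple myeloma cell line; test concentration not given here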
[4] = molecular target: Dihydroorotate dehydrogenase (quinone), mitochondrial (Plasmodium falciparum (isolate 3D7)) (UniProt Q08210); experiment: inhibition of P. falciparum DHODH – biochemical, C-terminal His tag, absorbance 600 nm, primary screen (AID 1175); details: PfDHODH enzyme, DCIP absorbance 600 nm; higher = more signal, called active from +8 up or from −8 down;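 also: recombinant parasite enzyme with a five histidine tag at its C terminus; test concentration not given here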
[5] = inhibition of PAO1 biofilm formation – strain PAO1, LB-PBS medium, absorbance 600 nm, primary screen (AID 1176); also: test concentration not given here; details: P. aeruginosa PAO1 growth/biofilm, A600, 12 h; higher = more signal
[6] = growth modulation of vineyard yeast isolate – strain RM11-1a, OD600, basal, 24 h, primary screen (AID 1177);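 also: cultures grown under basal conditions with no added stressor; test concentration not given here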; details: S. cerevisiae RM11-1a growth, OD600, 24 h; higher = more signal, called active from +8 up or from −8 down
[7] = growth of efflux-deficient E. coli DRC39 – strain DRC39, OD650, 24 h, E. coli filamentation inducers, primary screen (AID 1178);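 also: growth measured as culture turbidity by optical density at 650 nm; test concentration not given here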; details: E. coli DRC39 acrAB, higher = more signal, called active from +8 up or from −8 down
[8] = growth of efflux-deficient E. coli DRC39 – strain DRC39, OD650, 48 h, E. coli filamentation inducers, primary screen (AID 1179);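 also: screen aims at cell division blockers that make cells filament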; details: E. coli DRC39 delta-acrAB growth, higher = more signal, called active from +8 up or from −8 down
[9] = viability profiling in RPMI8226 myeloma cells – cell-based, resazurin fluorescence, basal, 24 h, PK04 Diversity Set, profiling panel (AID 1180); details: higher = more signal;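 also: RPMI8826 multiple myeloma cell line at 5000 cells per well; test concentration not given here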
[10] = molecular target: E3 ubiquitin-protein ligase XIAP (Homo sapiens) (UniProt P98170); experiment: small molecules binding XIAP protein – biophysical, small-molecule microarray, fluorescence 635 nm, primary screen (AID 1181); details: higher = more signal;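 also: score merges 667 nm emission and signal to noise over triplicate slides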
E3 ubiquitin-protein ligase XIAP (Homo sapiens), sequence (P98170 whole entry, looked up): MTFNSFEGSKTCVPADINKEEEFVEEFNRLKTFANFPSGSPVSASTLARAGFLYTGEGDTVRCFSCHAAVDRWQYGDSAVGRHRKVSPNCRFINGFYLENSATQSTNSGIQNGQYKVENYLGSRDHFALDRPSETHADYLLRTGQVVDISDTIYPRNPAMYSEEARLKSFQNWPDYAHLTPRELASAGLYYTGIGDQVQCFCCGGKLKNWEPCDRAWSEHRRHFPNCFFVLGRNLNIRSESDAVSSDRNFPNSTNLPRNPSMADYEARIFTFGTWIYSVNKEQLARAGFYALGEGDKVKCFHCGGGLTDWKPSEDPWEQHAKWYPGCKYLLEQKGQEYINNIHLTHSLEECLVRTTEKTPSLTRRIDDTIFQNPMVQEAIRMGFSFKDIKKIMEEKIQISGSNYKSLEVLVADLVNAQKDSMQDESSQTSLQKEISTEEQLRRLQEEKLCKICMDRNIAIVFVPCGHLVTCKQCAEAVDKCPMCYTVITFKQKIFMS

Dihydroorotate dehydrogenase (quinone), mitochondrial (Plasmodium falciparum (isolate 3D7)), sequence (Q08210 whole entry, looked up): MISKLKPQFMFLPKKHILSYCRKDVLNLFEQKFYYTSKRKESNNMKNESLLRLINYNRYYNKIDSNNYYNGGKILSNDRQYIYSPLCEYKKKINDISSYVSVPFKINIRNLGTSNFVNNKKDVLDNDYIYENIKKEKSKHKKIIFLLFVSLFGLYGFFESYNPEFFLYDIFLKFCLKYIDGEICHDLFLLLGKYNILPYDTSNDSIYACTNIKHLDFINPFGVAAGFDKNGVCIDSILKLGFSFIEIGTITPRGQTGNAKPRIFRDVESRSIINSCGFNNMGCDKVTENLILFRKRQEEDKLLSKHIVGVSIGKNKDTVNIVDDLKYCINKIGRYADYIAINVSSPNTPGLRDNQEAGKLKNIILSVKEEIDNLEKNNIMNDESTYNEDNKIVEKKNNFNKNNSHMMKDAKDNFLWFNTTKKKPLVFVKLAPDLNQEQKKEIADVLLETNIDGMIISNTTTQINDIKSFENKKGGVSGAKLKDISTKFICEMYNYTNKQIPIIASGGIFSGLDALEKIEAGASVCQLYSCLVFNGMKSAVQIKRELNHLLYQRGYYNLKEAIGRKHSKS

## O=C1C[C@@](C(=O)NCC(F)(F)F)(c2ccc([N+](=O)[O-])cc2)[C@@H](c2ccc(CO)cc2)N1CC12CC3CC(CC(C3)C1)C2
[1]
  z-score: -1.85
[2]
  z-score: 0.188 (inactive)
[3]
  z-score: -1.4 (inactive)
[4]
  composite z-score: 0.042 (inactive)
[5]
  z-score: 0.36 (inactive)
[6]
  z-score: 0.419 (inactive)
[7]
  z-score: -0.229 (inactive)
[8]
  z-score: -0.684 (inactive)
[9]
  z-score: -2.92
[10]
  composite z-score: 0.144

## COCC1C2CC[C@H]3C(OCc4ccc(OC)cc4)OC[C@]4(C)[C@H]3C2=C(CN4C(=O)OC(C)(C)C)[C@H](C)C1COC (stereo not given in full)
[1]
  z-score: -0.819
[2]
  z-score: -0.316 (inactive)
[3]
  z-score: -0.79 (inactive)
[4]
  composite z-score: -0.566 (inactive)
[5]
  z-score: 0.796 (inactive)
[6]
  z-score: -0.688 (inactive)
[7]
  z-score: -0.705 (inactive)
[8]
  z-score: 0.286 (inactive)
[9]
  z-score: -0.723
[10]
  composite z-score: 0.441

## COc1ccc(C(=O)Nc2cccc(CN3C(=O)[C@]4(O[C@H](CCn5cc([C@H](O)c6ccccc6)nn5)[C@@H]([Si](C)(C)c5ccc(OC)cc5)[C@@H]4C)c4ccccc43)c2)cc1
[1]
  z-score: -2.58
[2]
  z-score: -1.18 (inactive)
[3]
  z-score: -5.94 (inactive)
[4]
  composite z-score: -0.512 (inactive)
[5]
  z-score: 1.86 (inactive)
[6]
  z-score: 0.99 (inactive)
[7]
  z-score: -0.409 (inactive)
[8]
  z-score: -0.389 (inactive)
[9]
  z-score: -5.61
[10]
  composite z-score: 0.0589

## COc1cc(C(O)C2C=CC3C(=O)N(Cc4ccccc4)C(=O)C3N2n2cnnc2)cc(OC)c1OC (stereo not given)
[1]
  z-score: 0.462
[2]
  z-score: -0.786 (inactive)
[3]
  z-score: 0.129 (inactive)
[4]
  composite z-score: -1.12 (inactive)
[5]
  z-score: 1.6 (inactive)
[6]
  z-score: -1.27 (inactive)
[7]
  z-score: 0.904 (inactive)
[8]
  z-score: 0.759 (inactive)
[9]
  z-score: 0.0011
[10]
  composite z-score: 0.0546

## COC(=O)[C@@]1(Cc2ccc(OC)cc2)[C@H]2c3cc(C(=O)N4CCCC4)n(Cc4cc(C)n(C)n4)c3C[C@H]2CN1C(=O)c1ccccc1
[1]
  z-score: -0.646
[2]
  z-score: 1.1 (inactive)
[3]
  z-score: -2.09 (inactive)
[4]
  composite z-score: -0.77 (inactive)
[5]
  z-score: -0.222 (inactive)
[6]
  z-score: 0.472 (inactive)
[7]
  z-score: -0.145 (inactive)
[8]
  z-score: 0.342 (inactive)
[9]
  z-score: -2.11
[10]
  composite z-score: -0.02

## C=C(/C(=C/C[C@@H](OC(=O)c1ccncc1)c1cccc(OCCO)c1)c1cnc2ccccc2c1)C(C)C
[1]
  z-score: -0.118
[2]
  z-score: -1.48 (inactive)
[3]
  z-score: -0.59 (inactive)
[4]
  composite z-score: -5.68 (inactive)
[5]
  z-score: 1.86 (inactive)
[6]
  z-score: 0.152 (inactive)
[7]
  z-score: -0.192 (inactive)
[8]
  z-score: -0.284 (inactive)
[9]
  z-score: 0.0866
[10]
  composite z-score: 0.227

## CC(C)C(=C=CC[C@@H](O)c1cccc(OCCO)c1)C[C@@H](O)COCc1ccccc1
[1]
  z-score: 0.564
[2]
  z-score: -1.91 (inactive)
[3]
  z-score: 0.301 (inactive)
[4]
  composite z-score: -3.34 (inactive)
[5]
  z-score: 0.424 (inactive)
[6]
  z-score: -2.4 (inactive)
[7]
  z-score: 0.789 (inactive)
[8]
  z-score: 0.633 (inactive)
[9]
  z-score: 0.47
[10]
  composite z-score: -0.119

## CC(C)CNC(=O)[C@@]1(c2ccc([N+](=O)[O-])cc2)CC(=O)N(C2CCCCC2)[C@@H]1c1ccc(CO)cc1
[1]
  z-score: 0.0751
[2]
  z-score: -1.68 (inactive)
[3]
  z-score: 1.17 (inactive)
[4]
  composite z-score: -0.0682 (inactive)
[5]
  z-score: -0.301 (inactive)
[6]
  z-score: -0.377 (inactive)
[7]
  z-score: 0.637 (inactive)
[8]
  z-score: 0.0367 (inactive)
[9]
  z-score: 1.12
[10]
  composite z-score: 0.14

## C=C(COC)C(=O)CC[C@@H](OC(=O)c1cccnc1)c1ccccc1OCCO
[1]
  z-score: -0.956
[2]
  z-score: -0.585 (inactive)
[3]
  z-score: -3.09 (inactive)
[4]
  composite z-score: -0.4 (inactive)
[5]
  z-score: 0.519 (inactive)
[6]
  z-score: -0.0421 (inactive)
[7]
  z-score: 0.325 (inactive)
[8]
  z-score: 0.206 (inactive)
[9]
  z-score: -3.63
[10]
  composite z-score: -0.0663

## Cc1cccc([C@H]2C[C@H]3C(Br)=C[C@@H]2C(=O)[C@]32CO2)c1
[1]
  z-score: -0.536
[2]
  z-score: -12.1 (active)
[3]
  z-score: -0.423 (inactive)
[4]
  composite z-score: 0.288 (inactive)
[5]
  z-score: 0.142 (inactive)
[6]
  z-score: 0.622 (inactive)
[7]
  z-score: 0.906 (inactive)
[8]
  z-score: -0.0628 (inactive)
[9]
  z-score: -0.332
[10]
  composite z-score: 0.172

## NC(=O)[C@H]1[C@@H]2C(=O)O[C@@H](c3ccccc3)[C@@H](c3ccccc3)N2[C@@H](c2ccc(O)cc2)[C@]12C(=O)Nc1ccccc12
[1]
  z-score: -0.367
[2]
  z-score: -0.376 (inactive)
[3]
  z-score: 0.0279 (inactive)
[4]
  composite z-score: 0.0023 (inactive)
[5]
  z-score: 0.0332 (inactive)
[6]
  z-score: 0.575 (inactive)
[7]
  z-score: -0.145 (inactive)
[8]
  z-score: 0.0129 (inactive)
[9]
  z-score: 0.417
[10]
  composite z-score: -0.0559

## CN1C(=O)C2C(C1=O)C1C=C(CCCO)C2C(c2cccs2)N1Cc1cc2c(cc1Br)OCO2 (stereo not given)
[1]
  z-score: -0.0567
[2]
  z-score: -1.67 (inactive)
[3]
  z-score: -0.35 (inactive)
[4]
  composite z-score: -0.539 (inactive)
[5]
  z-score: -0.131 (inactive)
[6]
  z-score: 0.0034 (inactive)
[7]
  z-score: 0.19 (inactive)
[8]
  z-score: -0.512 (inactive)
[9]
  z-score: 0.0707
[10]
  composite z-score: 0.176

## COc1cc2c(cc1O)C(c1cccs1)N(Cc1sc3ccccc3c1Cl)CC2 (stereo not given)
[1]
  z-score: -1.05
[2]
  z-score: -1.41 (inactive)
[3]
  z-score: -0.519 (inactive)
[4]
  composite z-score: -1.72 (inactive)
[5]
  z-score: -0.131 (inactive)
[6]
  z-score: -0.0369 (inactive)
[7]
  z-score: -0.0316 (inactive)
[8]
  z-score: -0.89 (inactive)
[9]
  z-score: -0.94
[10]
  composite z-score: 0.134

## COC(=O)[C@@]1(Cc2ccc(F)cc2)[C@H]2c3cc(C(=O)N(C)C)n(Cc4c(CO)[nH]cc(C)c4=O)c3C[C@H]2CN1C(=O)c1ccccc1
[1]
  z-score: -1.03
[2]
  z-score: 0.966 (inactive)
[3]
  z-score: -1.72 (inactive)
[4]
  composite z-score: -0.244 (inactive)
[5]
  z-score: 1.79 (inactive)
[6]
  z-score: 0.986 (inactive)
[7]
  z-score: -0.0892 (inactive)
[8]
  z-score: -1.36 (inactive)
[9]
  z-score: -0.932
[10]
  composite z-score: 0.0153

## C=CCC(OC(C)=O)[C@@H]1[C@@H](N(Cc2ccc(-c3ccccc3)cc2)C(=O)c2ccc(C)cc2)c2cc(OCCCO)ccc2N1C(=O)Cc1ccc2ccccc2c1 (stereo not given in full)
[1]
  z-score: 1.03
[2]
  z-score: -0.516 (inactive)
[3]
  z-score: 1.38 (inactive)
[4]
  composite z-score: -1 (inactive)
[5]
  z-score: 0.219 (inactive)
[6]
  z-score: -1.72 (inactive)
[7]
  z-score: 1.64 (inactive)
[8]
  z-score: 1.93 (inactive)
[9]
  z-score: 1.22
[10]
  composite z-score: -0.02

## CCCCCN1CC=CC23O[C@@H]4/C=C\CCC(C)OC(=O)C4[C@H]2C(=O)N(CCCCCCO)[C@@H]3C1=O (stereo not given in full)
[1]
  z-score: 1.1
[2]
  z-score: -0.262 (inactive)
[3]
  z-score: 0.798 (inactive)
[4]
  composite z-score: -1.35 (inactive)
[5]
  z-score: 0.165 (inactive)
[6]
  z-score: 0.422 (inactive)
[7]
  z-score: 1.11 (inactive)
[8]
  z-score: 0.848 (inactive)
[9]
  z-score: 1.26
[10]
  composite z-score: -0.359

## O=C(CS)NCCCCCNC(=O)[C@@H]1C[C@@H]2C(=O)N[C@@H](Cc3ccccc3)C(=O)N2[C@@H]1c1cccc(OCCO)c1
[1]
  z-score: -0.528
[2]
  z-score: 0.0575 (inactive)
[3]
  z-score: -0.513 (inactive)
[4]
  composite z-score: -0.148 (inactive)
[5]
  z-score: 0.0067 (inactive)
[6]
  z-score: 0.647 (inactive)
[7]
  z-score: 0.403 (inactive)
[8]
  z-score: 0.801 (inactive)
[9]
  z-score: -0.0412
[10]
  composite z-score: -0.0911
